Source: PubChem BioAssay (Tox21)
Records with an inconclusive call do not appear. Active and inactive are the calls of the source. Unless noted, calls come from the whole dose curve; as a rule, active = well fitted curve in the direction sought with a large enough effect in the repeat runs; inconclusive = weak or mixed curves; inactive = no such curve, though single readings can be large; an effect the other way counts as inactive or inconclusive.

Columns and labels:
[1] = qHTS assay to identify small molecule agonists of the estrogen receptor beta (ER-beta) signaling pathway - cell viability counter screen (AID 1259380); note: nearly all actives have a fitted effect of over 30% in size
Outline: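 Compounds dissolved in DMSO were pin-transferred onto ER-beta-UAS-bla HEK293T cells that had settled 6 hr, and exposure ran 16 hr at 37C. Following the reporter read, CellTiter-Glo luminescence after 30 min at room temperature indicated cytotoxicity.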

[2] = qHTS assay to identify small molecule antagonists of the estrogen receptor beta (ER-beta) signaling pathway - cell viability counter screen (AID 1259382);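 note: HEK293T cells carrying ER-beta-UAS-bla reporter stimulated with estradiol; series mostly up to about 92 µM; nearly all actives have a fitted effect of over 55% in size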
Outline: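 CellTiter-Glo ATP luminescence measured after the LiveBLAzer read in the same wells; ER-beta-UAS-bla HEK293T cells, 16 hr compound treatment with 1nM 17-beta-estradiol agonist at 37C, 5% CO2.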

[3] = target: Estrogen receptor (Homo sapiens) (UniProt P03372); assay: qHTS assay to identify small molecule agonists of the estrogen receptor alpha (ER-alpha) signaling pathway in the presence of an antagonist (AID 1259383; calls by dose curve; note: top concentration of the series differs between compounds; nearly all actives have a fitted effect of over 15% in size)
Estrogen receptor (Homo sapiens), sequence (P03372 whole entry, looked up): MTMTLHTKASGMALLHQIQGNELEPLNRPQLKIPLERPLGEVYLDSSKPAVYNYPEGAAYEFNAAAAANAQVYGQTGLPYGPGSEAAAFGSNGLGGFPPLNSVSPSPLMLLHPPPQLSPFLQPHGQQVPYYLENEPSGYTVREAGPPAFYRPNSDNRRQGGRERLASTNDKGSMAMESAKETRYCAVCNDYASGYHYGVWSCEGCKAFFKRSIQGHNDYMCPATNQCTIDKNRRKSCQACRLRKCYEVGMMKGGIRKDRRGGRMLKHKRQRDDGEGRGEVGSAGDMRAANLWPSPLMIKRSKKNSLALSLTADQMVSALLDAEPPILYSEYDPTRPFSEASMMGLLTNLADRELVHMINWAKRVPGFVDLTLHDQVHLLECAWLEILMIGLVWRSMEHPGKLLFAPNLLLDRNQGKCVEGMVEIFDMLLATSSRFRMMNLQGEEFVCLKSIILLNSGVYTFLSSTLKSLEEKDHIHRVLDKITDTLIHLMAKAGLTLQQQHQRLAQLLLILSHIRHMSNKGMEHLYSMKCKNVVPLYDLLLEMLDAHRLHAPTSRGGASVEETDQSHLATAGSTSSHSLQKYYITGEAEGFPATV
Outline: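 Luminescent ERE-luciferase reporter, VM7Luc4E2 cells (endogenous ER-alpha); 10.0nM ICI-182,780 final; 15-point compound titration; 22hr at 37C; ONE-Glo, 30min RT.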

[4] = qHTS assay to identify small molecule agonists or antagonists of the thyroid stimulating hormone receptor (TSHR) signaling pathway - wild type cell line counter screen (AID 1259384; calls by dose curve)
Outline: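 Wild-type Hek293 cells, 800/well, 18 h at 37C, then compound with Ro20-1724 for 30 min RT. cAMP by HTRF (cAMP-d2/anti-cAMP cryptate), 1 h RT, fluorescence read. 15 concentrations, triplicates.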

[5] = target: Thyrotropin receptor (Homo sapiens) (UniProt P16473); assay: qHTS assay to identify small molecule antagonists of the thyroid stimulating hormone receptor (TSHR) signaling pathway (AID 1259385; calls by dose curve; note: nearly all actives have a fitted effect of over 20% in size)
Thyrotropin receptor (Homo sapiens), sequence (P16473 whole entry, looked up): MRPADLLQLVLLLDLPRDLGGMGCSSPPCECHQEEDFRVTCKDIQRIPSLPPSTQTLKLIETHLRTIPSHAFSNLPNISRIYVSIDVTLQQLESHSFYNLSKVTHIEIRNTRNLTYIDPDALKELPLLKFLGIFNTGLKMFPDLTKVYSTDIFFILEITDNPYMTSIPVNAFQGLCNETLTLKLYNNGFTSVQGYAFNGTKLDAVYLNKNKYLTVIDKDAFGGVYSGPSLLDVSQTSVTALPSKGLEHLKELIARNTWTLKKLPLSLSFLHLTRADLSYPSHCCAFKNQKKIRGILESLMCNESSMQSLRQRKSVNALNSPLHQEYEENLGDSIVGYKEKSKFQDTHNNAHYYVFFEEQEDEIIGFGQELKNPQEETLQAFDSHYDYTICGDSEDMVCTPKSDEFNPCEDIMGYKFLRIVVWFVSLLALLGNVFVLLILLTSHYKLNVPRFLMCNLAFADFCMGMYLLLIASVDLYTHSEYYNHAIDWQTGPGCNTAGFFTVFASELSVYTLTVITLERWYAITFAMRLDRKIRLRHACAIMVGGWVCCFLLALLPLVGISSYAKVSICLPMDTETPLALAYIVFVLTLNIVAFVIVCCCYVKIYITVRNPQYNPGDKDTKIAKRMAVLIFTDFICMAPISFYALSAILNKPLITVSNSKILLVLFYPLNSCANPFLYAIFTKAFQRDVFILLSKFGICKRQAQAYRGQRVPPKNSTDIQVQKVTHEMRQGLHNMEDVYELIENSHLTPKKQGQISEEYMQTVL
Outline: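 TSHR-HEK293 cells (800/well) plated 18 h, then compounds with Ro20-1724 and TSH at 1.5 ng/mL final, 30 min at room temperature. cAMP quantified by HTRF (cAMP-d2/anti-cAMP-cryptate, 1 h); 15 concentrations in triplicate.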

[6] = qHTS assay to identify small molecule agonists of the estrogen receptor alpha (ER-alpha) signaling pathway in the presence of an antagonist - cell viability counter screen (AID 1259386);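 note: series mostly up to about 92 µM; cells exposed to compounds for 22 h at 37 °C before the viability read; nearly all actives have a fitted effect of over 30% in size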
Outline: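 Using estrogen-depleted VM7Luc4E2 cells, the 15-concentration compound series was applied together with 10.0nM ICI-182,780 and incubated 22hr at 37C/5% CO2. Cell viability was then scored by CellTiter-Fluor.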

[7] = target: Progesterone receptor (Homo sapiens) (UniProt P06401); assay: qHTS assay to identify small molecule agonists of the progesterone receptor (PR) signaling pathway (AID 1346784; calls by dose curve; note: nearly all actives have a fitted effect of over 30% in size)
Progesterone receptor (Homo sapiens), sequence (P06401 whole entry, looked up): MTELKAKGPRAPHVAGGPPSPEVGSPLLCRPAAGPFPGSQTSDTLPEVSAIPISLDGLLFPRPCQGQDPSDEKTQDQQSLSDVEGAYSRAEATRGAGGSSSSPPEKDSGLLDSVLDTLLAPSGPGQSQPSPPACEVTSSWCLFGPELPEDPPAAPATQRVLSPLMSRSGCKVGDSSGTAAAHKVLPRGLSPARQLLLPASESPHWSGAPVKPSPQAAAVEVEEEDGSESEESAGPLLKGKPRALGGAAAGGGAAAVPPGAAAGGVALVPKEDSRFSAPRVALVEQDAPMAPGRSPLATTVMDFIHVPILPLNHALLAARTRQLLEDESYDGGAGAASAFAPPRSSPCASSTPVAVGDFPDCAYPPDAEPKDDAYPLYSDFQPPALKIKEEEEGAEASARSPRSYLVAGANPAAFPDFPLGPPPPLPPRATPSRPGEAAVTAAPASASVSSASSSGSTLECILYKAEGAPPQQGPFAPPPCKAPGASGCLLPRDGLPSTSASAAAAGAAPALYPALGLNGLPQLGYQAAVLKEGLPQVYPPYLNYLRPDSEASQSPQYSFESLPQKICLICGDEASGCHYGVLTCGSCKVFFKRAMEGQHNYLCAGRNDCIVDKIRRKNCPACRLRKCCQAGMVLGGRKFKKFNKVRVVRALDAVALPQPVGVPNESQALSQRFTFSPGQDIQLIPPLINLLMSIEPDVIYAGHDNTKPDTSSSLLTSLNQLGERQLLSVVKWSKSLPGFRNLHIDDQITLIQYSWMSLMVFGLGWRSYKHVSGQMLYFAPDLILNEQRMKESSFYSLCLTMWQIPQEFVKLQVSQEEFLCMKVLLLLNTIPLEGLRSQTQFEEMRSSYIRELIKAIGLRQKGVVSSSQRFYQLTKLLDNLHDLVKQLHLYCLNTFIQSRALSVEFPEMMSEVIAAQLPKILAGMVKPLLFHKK
Outline: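 Using charcoal-stripped serum (2%) to limit endogenous steroids, PR-UAS-bla HEK 293T cells received compounds for 16 hr at 37C after 6 hr plating; beta-lactamase FRET fluorescence was recorded following 2 hr substrate loading at room temperature.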

[8] = target: Progesterone receptor (Homo sapiens) (UniProt P06401); assay: qHTS assay to identify small molecule antagonists of the progesterone receptor (PR) signaling pathway (AID 1346795; active = well fitted inhibition curve with a large enough effect in the signal ratio in the repeat runs, not every such curve was filed as active; the % refers to the signal ratio)
Outline: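 Inhibition of R5020-induced (1 nM final) beta-lactamase reporter signal in PR-UAS-bla HEK293T cells was scored by FRET fluorescence after overnight (16 hr) compound treatment.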

[9] = qHTS assay to identify small molecule antagonists of the progesterone receptor (PR) signaling pathway - cell viability counter screen (AID 1346798); note: series mostly up to about 92 µM; nearly all actives have a fitted effect of over 50% in size
Outline: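 ATP content as viability readout: CellTiter-Glo luminescence, 30 min room temperature, in PR-UAS-bla HEK293T cells after 16 hr compound/R5020 treatment at 37C and 5% CO2.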

[10] = qHTS assay to identify small molecule agonists of the progesterone receptor (PR) signaling pathway - cell viability counter screen (AID 1346799; calls by dose curve; note: nearly all actives have a fitted effect of over 45% in size)
Outline: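 Cytotoxicity in PR-bla HEK293T cells: 16 h compound, 37C; CellTiter-Glo added post-FRET read; luminescence after 30 min RT.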

[11] = qHTS assay to identify small molecule antagonists of the TGF-beta/Smad signaling pathway - cell viability counter screen (AID 1346824); note: nearly all actives have a fitted effect of over 50% in size
Outline: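 SBE-bla HEK 293T cells, incubated overnight, then compound plus 0.25 ng/mL TGF-beta1 (stock added) for 5 hr at 37 C. Viability was read in the same wells by CellTiter-Glo luminescence after 30 min at room temperature.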

[12] = qHTS assay to identify small molecule agonists of the TGF-beta/Smad signaling pathway - cell viability counter screen (AID 1346829); note: top concentration of the series differs between compounds; nearly all actives have a fitted effect of over 45% in size
Outline: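 Tox21 qHTS format: SBE-bla HEK 293T cells treated with DMSO-dissolved compounds for 5 hr; CellTiter-Glo luminescence after 30 min at room temperature.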

[13] = qHTS assay to identify small molecule agonists of the TGF-beta/Smad signaling pathway (AID 1346859; active = well fitted activation curve with a large enough effect in the signal ratio in the repeat runs, not every such curve was filed as active; the % refers to the signal ratio; note: series mostly up to about 77 µM)
Outline: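 Stable Smad binding element-beta-lactamase HEK 293T cells; 5 hr compound exposure at 37 C under 5% CO2; 2 hr room-temperature substrate step; fluorescence excited at 405 nm, collected at 460 nm and 530 nm.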

[14] = Human pregnane X receptor (PXR) small molecule agonists, qHTS cell viability counter screen (AID 1346977); note: nearly all actives have a fitted effect of over 50% in size
Outline: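 Readout is CellTiter-Fluor fluorescence from PXR-Luc HepG2 cells. Plated cells rested 5hr, then were treated with compounds for 24hr at 37C and 5% CO2, with reagent present during the last hour.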

[15] = Caspase-3/7 induction in HepG2 cells by small molecules, qHTS assay (AID 1346978); note: nearly all actives have a fitted effect of over 15% in size
Outline: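 Wild-type HepG2 cells, 2,000/well, settled 5 hr at 37 C and 5% CO2, then compound-treated for 17 hr; caspase-3/7 activity read by luminescent Caspase-Glo 3/7 after 30 min at room temperature.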

[16] = Caspase-3/7 induction in CHO-K1 cells by small molecules, qHTS assay (AID 1346980); note: nearly all actives have a fitted effect of over 15% in size
Outline: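 Wild-type CHO-K1 cells exposed to compounds for 17hr at 37 C, 5% CO2. Caspase-3/7 activity then measured by Caspase-Glo 3/7 luminescence after 30min at room temperature.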

[17] = target: Thyrotropin-releasing hormone receptor (Homo sapiens) (UniProt P34981); assay: qHTS assay to identify small molecule antagonists of the thyrotropin-releasing hormone receptor (TRHR) signaling pathway (AID 1346877; active = well fitted inhibition curve with a large enough effect in the repeat runs, not every such curve was filed as active; note: series mostly up to about 51 µM)
Thyrotropin-releasing hormone receptor (Homo sapiens), sequence (P34981 whole entry, looked up): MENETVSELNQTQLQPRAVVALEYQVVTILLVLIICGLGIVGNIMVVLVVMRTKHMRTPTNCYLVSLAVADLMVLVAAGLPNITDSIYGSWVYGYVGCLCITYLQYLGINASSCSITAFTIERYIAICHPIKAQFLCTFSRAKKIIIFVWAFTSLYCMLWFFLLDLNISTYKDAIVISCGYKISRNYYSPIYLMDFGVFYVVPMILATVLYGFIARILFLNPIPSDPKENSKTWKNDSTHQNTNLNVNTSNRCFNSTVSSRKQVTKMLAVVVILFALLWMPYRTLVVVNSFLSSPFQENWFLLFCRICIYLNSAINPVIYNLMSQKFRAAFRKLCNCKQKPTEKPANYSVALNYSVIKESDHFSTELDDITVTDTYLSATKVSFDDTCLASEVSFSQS
Outline: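 Calcium signal in dye-loaded TRHR/HEK293 cells; compounds added 5 min before TRH (1 nM final); fluorescence monitored 3 min at 1 s steps.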

[18] = target: Thyrotropin-releasing hormone receptor (Homo sapiens) (UniProt P34981); assay: qHTS assay to identify small molecule agonists of the thyrotropin-releasing hormone receptor (TRHR) signaling pathway (AID 1346891; calls by dose curve;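 note: HEK293 cells expressing TRHR with calcium dye readout; series mostly up to about 58 µM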)
Outline: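 In 1536-format, 1500 TRHR-Hek293 cells per well grew 18 h, took up calcium dye for 2 h at 37 °C, received compound, and were read kinetically; 15-point titrations, triplicates.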

[19] = Caspase-3/7 induction in CHO-K1 cells by small molecules, qHTS cell viability counter screen (AID 1346979); note: nearly all actives have a fitted effect of over 35% in size
Outline: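 To flag cytotoxic compounds, treated CHO-K1 wild-type cells were given CellTiter-Fluor at 16hr and read fluorescently after 1hr at 37C; the caspase-3/7 luminescence was measured in these same wells.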

[20] = target: Androgen receptor (Homo sapiens) (UniProt P10275); assay: qHTS assay to identify small molecule agonists of the androgen receptor (AR) signaling pathway in the presence of an antagonist (AID 1259381; calls by dose curve; note: nearly all actives have a fitted effect of over 15% in size)
Androgen receptor (Homo sapiens), sequence (P10275 whole entry, looked up): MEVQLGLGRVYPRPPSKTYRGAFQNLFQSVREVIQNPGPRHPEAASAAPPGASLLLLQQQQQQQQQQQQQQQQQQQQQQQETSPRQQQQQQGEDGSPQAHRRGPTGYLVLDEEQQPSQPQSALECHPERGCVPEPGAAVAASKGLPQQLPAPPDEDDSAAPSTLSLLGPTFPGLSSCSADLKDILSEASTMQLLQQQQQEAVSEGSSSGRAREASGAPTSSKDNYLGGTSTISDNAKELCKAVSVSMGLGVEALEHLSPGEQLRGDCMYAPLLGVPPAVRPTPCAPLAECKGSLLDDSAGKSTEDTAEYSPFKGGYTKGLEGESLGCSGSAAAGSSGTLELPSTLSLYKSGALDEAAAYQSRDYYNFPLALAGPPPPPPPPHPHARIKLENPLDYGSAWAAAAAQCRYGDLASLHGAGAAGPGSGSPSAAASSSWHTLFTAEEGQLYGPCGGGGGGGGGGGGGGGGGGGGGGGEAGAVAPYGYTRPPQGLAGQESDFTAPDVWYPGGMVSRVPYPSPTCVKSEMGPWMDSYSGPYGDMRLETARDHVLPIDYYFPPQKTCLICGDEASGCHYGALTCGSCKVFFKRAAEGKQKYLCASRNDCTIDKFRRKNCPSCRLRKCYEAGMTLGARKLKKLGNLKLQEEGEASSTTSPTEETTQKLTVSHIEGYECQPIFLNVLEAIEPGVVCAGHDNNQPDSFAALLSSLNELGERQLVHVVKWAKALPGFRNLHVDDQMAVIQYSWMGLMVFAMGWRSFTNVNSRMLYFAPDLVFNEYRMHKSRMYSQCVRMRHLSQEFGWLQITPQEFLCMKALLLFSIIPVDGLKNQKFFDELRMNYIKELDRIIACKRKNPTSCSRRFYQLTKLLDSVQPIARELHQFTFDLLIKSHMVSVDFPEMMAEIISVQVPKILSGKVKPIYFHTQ
Outline: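 Plated MDA-kb2 cells (3,000/well) were pre-incubated 5hr, given nilutamide (3.0uM final) or buffer, then dosed with compounds in DMSO at 15 concentrations. Luciferase activity was quantified by luminescence after 16hr at 37C.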

Measured: Potency

CCCCCCCCCC
not listed: [17] | [18] | [19] | [20]
inactive: all other assays above

Cc1cc(C)c(C)cc1C
not listed: [5] | [20]
inactive: all other assays above

O=C(OCCOCCOC(=O)c1ccccc1)c1ccccc1
not listed: [20]
inactive: all other assays above

CC1=CCC2CC1C2(C)C (stereo unspecified)
not listed: [20]
inactive: all other assays above

CCCCCCCCCCCCCCO
not listed: [20]
inactive: all other assays above

CC(=O)CC(=O)Nc1ccccc1C
not listed: [5] | [19] | [20]
inactive: all other assays above

FC(F)(F)c1ccc(Cl)c(Cl)c1
not listed: [5] | [19]
inactive: all other assays above
